Assay results published in PubChem BioAssay (NCATS).
Results filed as inconclusive are left out. More than one record can exist for a structure, and the calls need not agree. The source made the active and inactive calls. Calls come from the whole dose curve; as a rule, active = well fitted curve in the direction sought with a large enough effect; inconclusive = small, poorly fitted or top-dose-only effect, or another doubt; inactive = no such curve, though single readings can be large; an effect the other way counts as inactive or inconclusive.

What was measured:
[1] = molecular target: Glutathione peroxidase 1 (Homo sapiens) (UniProt P07203); assay: Primary qHTS Assay for Inhibitors of Recombinant Selenoprotein Glutathione Peroxidase 1 (GPX1) (AID 1845191); details: recombinant GPX1, GR-coupled NADPH fluorescence, 15 min; series mostly up to 48.8 µM; note: nearly all actives have a fitted effect of over 65% in size; note: potency is the fitted concentration of half-maximal effect
Sequence of Glutathione peroxidase 1 (Homo sapiens) (P07203 whole entry, looked up): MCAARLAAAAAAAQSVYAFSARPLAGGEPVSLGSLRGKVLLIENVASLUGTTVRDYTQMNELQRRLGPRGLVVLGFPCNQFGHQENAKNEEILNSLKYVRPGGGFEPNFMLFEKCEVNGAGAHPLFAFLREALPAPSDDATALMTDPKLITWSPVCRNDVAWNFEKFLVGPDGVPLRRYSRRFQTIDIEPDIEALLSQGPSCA
Summary of the method: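 10 nM GPX1 + cpd, 30 min RT; start w/ 1 mM GSH, 0.5 mM cumene hydroperoxide, 0.5 mM NADPH, 100 nM GR, 0.01% BSA; buffer 50 mM Tris-HCl pH 7.5, 2 mM EDTA, 150 mM NaCl; Fl 340/450, 0 & 15 min.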

[2] = Quantitative High-Throughput drug screen in 47 multiple myeloma cell lines against the NCATS MIPE library collection: FR4_PLB cell viability assay (AID 1918924; note: nearly all actives have a fitted effect of over 35% in size; note: potency is the fitted concentration of half-maximal effect); details: FR4_PLB myeloma cells viability, CellTiter-Glo ATP, 48 h; series mostly up to 45.8 µM
Summary of the method: (§1)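 Luminescent ATP measurement with CellTiter-Glo gives viability, scaled between DMSO-only wells (100%) and media-only wells (0%). Cells, 500 per well, faced library compounds for 48 hours at 37C.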

[3] = Quantitative High-Throughput drug screen in 47 multiple myeloma cell lines against the NCATS MIPE library collection: Delta47_JCRB cell viability assay (AID 1918925; note: nearly all actives have a fitted effect of over 45% in size; note: potency is the fitted concentration of half-maximal effect); details: Delta47 myeloma viability, CellTiter-Glo ATP, 48 h; series mostly up to 45.8 µM
Summary of the method: (§2)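 CellTiter-Glo ATP luminescence gave viability after 48 h compound treatment at 37C of 500 multiple myeloma cells per well. Normalisation used DMSO-only wells as 100% and media-only wells as 0% viability; primary qHTS of approved and investigational drugs.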

[4] = Quantitative High-Throughput drug screen in 47 multiple myeloma cell lines against the NCATS MIPE library collection: AMO1_DSMZ cell viability assay (AID 1918927; note: nearly all actives have a fitted effect of over 30% in size; note: potency is the fitted concentration of half-maximal effect); details: AMO1 myeloma cells viability, CellTiter-Glo ATP luminescence, 48 h; series mostly up to 45.8 µM
Summary of the method: as §2

[5] = Quantitative High-Throughput drug screen in 47 multiple myeloma cell lines against the NCATS MIPE library collection: ARP1_JJKsccF8 cell viability assay (AID 1918928; note: nearly all actives have a fitted effect of over 40% in size; note: potency is the fitted concentration of half-maximal effect); details: ARP1 myeloma cells viability, CellTiter-Glo ATP, 48 h; series mostly up to 45.8 µM
Summary of the method: (§3)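 Here, 48 h treatment with MIPE 4.0 agents at 37 °C preceded an ATP luminescence read. Plating density was 500 cells per well.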

[6] = Quantitative High-Throughput drug screen in 47 multiple myeloma cell lines against the NCATS MIPE library collection: ARD_JJKsccE7 cell viability assay (AID 1918929; note: potency is the fitted concentration of half-maximal effect); details: ARD myeloma cell line viability, CellTiter-Glo, 48 h; series mostly up to 45.8 µM
Summary of the method: as §2

[7] = Quantitative High-Throughput drug screen in 47 multiple myeloma cell lines against the NCATS MIPE library collection: Karpas620_DSMZ cell viability assay (AID 1918959); details: Karpas620 myeloma viability, CellTiter-Glo ATP luminescence, 48 h; series mostly up to 45.8 µM; note: nearly all actives have a fitted effect of over 30% in size; note: potency is the fitted concentration of half-maximal effect
Summary of the method: as §1

[8] = Quantitative High-Throughput drug screen in 47 multiple myeloma cell lines against the NCATS MIPE library collection: KMM1_JCRB cell viability assay (AID 1918960); details: KMM1 myeloma viability, CellTiter-Glo ATP luminescence, 48 h; series mostly up to 45.8 µM; note: nearly all actives have a fitted effect of over 30% in size; note: potency is the fitted concentration of half-maximal effect;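 for viability (% of DMSO): 100% = DMSO-treated cells and 0% = medium-only wells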
Summary of the method: as §3

[9] = Quantitative High-Throughput drug screen in 47 multiple myeloma cell lines against the NCATS MIPE library collection: EJM_DSMZ cell viability assay (AID 1918926; note: nearly all actives have a fitted effect of over 30% in size; note: potency is the fitted concentration of half-maximal effect); details: EJM myeloma cell viability, CellTiter-Glo ATP, 48 h; series mostly up to 45.8 µM
Summary of the method: as §2

[10] = molecular target: Luciferin 4-monooxygenase (Photinus pyralis) (UniProt P08659); assay: Primary firefly luciferase (FLuc) qHTS assay for identification of artifact compounds. (AID 1845220); details: purified firefly luciferase, luminescence, 5 min; series mostly up to 54.1 µM; note: nearly all actives have a fitted effect of over 60% in size
Summary of the method: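 Compounds sat 15 min at room temperature with 10 uM luciferin and 10 uM ATP (pH 7.6 Tris acetate). Firefly luciferase (10 nM final) was then added, and luminescence was read 5 min later. Data normalized to no-enzyme and DMSO controls were Hill-fitted.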

[11] = Primary fluorescence-based thiol-reactive (MSTI) qHTS assay for identification of artifact compounds. (AID 1845221); details: MSTI thiol-reactivity probe, 1 h; series mostly up to 53.8 µM;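 note: thiol-reactive compounds lower the probe fluorescence signal; nearly all actives have a fitted effect of over 65% in size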
Summary of the method: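 MSTI probe at 4 uM final in 2% DMSO/PBS pH 7.4; compounds, 1 h at room temperature in dark. Fluorescence Ex/Em 525/598 nm, normalised to Acetyl-MSTI and MSTI, fitted to 4-parameter Hill.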

[12] = test system: Nanoluciferase (engineered Oplophorus gracilirostris luciferase); assay: Primary Nanoluciferase (NLuc) qHTS assay for identification of artifact compounds. (AID 1845222); details: NLuc-conditioned medium, Nano-Glo luminescence, 5 min; series mostly up to 54.1 µM;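 note: 0% = DMSO and -100% = no enzyme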
Summary of the method: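 Luminescence from secreted NLuc (filtered, 1:55-diluted S16 cell medium) read 5 min after Nano-Glo substrate; compounds preincubated 15 min, RT. Hill fits of inhibition normalized to DMSO and no-enzyme.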

[13] = Primary redox qHTS assay for identification of artifact compounds. (AID 1845223); details: Amplex Red/HRP redox cycling with DTT, fluorescence; series mostly up to 53.8 µM
Summary of the method: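 Amplex Red (25 uM) and HRP (250 mU/mL) in HBSS, with compounds for 15 min, then 250 uM DTT for 30 min, room temperature, dark. Fluorescence 525/598 nm read; normalized to DMSO and 10 uM DA3003; Hill fit.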

[14] = Quantitative High-Throughput drug screen in 47 multiple myeloma cell lines against the NCATS MIPE library collection: Karpas417_ECACC cell viability assay (AID 1918961); details: Karpas417 myeloma viability, CellTiter-Glo ATP luminescence, 48 h; viability (% of DMSO): at 45.8 µM (top of the series)
Summary of the method: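 Steps: seed 500 cells per well; pin-transfer MIPE 4.0 library; incubate 48 h at 37C, 5% CO2, humidified; add CellTiter-Glo, 5 min room temperature; read luminescence.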

[15] = molecular target: Phospholipid hydroperoxide glutathione peroxidase GPX4 (Homo sapiens) (UniProt P36969); assay: Primary qHTS Assay for Inhibitors of Recombinant Selenoprotein Glutathione Peroxidase 4 (GPX4) (AID 1845192); details: recombinant GPX4, GR-coupled NADPH fluorescence, 15 min; series mostly up to 50 µM; note: nearly all actives have a fitted effect of over 65% in size
Sequence of Phospholipid hydroperoxide glutathione peroxidase GPX4 (Homo sapiens) (P36969 whole entry, looked up): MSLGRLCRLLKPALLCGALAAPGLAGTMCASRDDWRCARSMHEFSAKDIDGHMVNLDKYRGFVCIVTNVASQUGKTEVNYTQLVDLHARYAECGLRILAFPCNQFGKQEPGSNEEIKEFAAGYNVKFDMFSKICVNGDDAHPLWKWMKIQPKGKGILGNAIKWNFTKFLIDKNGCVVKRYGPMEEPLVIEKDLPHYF
Summary of the method: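 NADPH consumption, followed by fluorescence at 340/450 nm between 0 and 15 min, reports GPX4 activity via coupled glutathione reductase (100 nM). Enzyme 200 nM was pre-exposed to compound 30 min; 0.5 mM cumene hydroperoxide and 1 mM GSH served as substrates.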

Nc1[nH]c(=O)ncc1F
inactive: Potency [1] | Potency [2] | Potency [3] | Potency [5] | Potency [6] | Potency [7] | Potency [8]
active: Potency [4] 4.69 µM

COCCCOc1cc(C[C@@H](C[C@H](N)[C@@H](O)C[C@H](C(=O)NCC(C)(C)C(N)=O)C(C)C)C(C)C)ccc1OC
inactive: Potency [1] | Potency [4] | Potency [5] | Potency [7]

CCCN[C@H]1CCc2nc(N)sc2C1
inactive: Potency [1] | Potency [2] | Potency [3] | Potency [9]

CN(Cc1cc(Br)cc(Br)c1N)C1CCCCC1
inactive: Potency [1] | Potency [2] | Potency [3] | Potency [4] | Potency [5] | Potency [6] | Potency [7]

O=C(NCC1CN(c2ccc(N3CCOCC3=O)cc2)C(=O)O1)c1ccc(Cl)s1 (configuration not stated)
active: Potency [6] 23.5 µM
inactive: Potency [1] | outcome [10] | Potency [11] | outcome [12] | Potency [13] | Potency [9]

Cc1ncc([N+](=O)[O-])n1CCO
inactive: Potency [1] | Potency [3] | Potency [5] | Potency [7] | Potency [8]

CNNCc1ccc(C(=O)NC(C)C)cc1
active: Potency [8] 2.96 µM
inactive: Potency [1] | Potency [9] | Potency [4] | Potency [7]

COc1ccc(-c2ccc3cc(C(=O)O)ccc3c2)cc1C12CC3CC(CC(C3)C1)C2
inactive: Potency [1] | Potency [3] | Potency [4] | Potency [5] | Potency [6] | Potency [7] | Potency [8]

CC[C@H](NC(C)C)[C@H](O)c1ccc(O)c2[nH]c(=O)ccc12
inactive: Potency [1] | Potency [2] | Potency [3] | Potency [9] | Potency [4] | Potency [5] | Potency [6] | Potency [7]

CNS(=O)(=O)Cc1ccc2[nH]cc(CCN(C)C)c2c1
active: viability (% of DMSO) [14] 103%
inactive: Potency [1] | Potency [9] | Potency [4] | Potency [8]

O=S(=O)(O)CCS
inactive: Potency [1] | Potency [2] | Potency [3] | Potency [5] | Potency [7] | Potency [8]

CC1=CC(=O)c2ccccc2C1=O
active: Potency [2] 26.4 µM | Potency [3] 16.6 µM | Potency [9] 20.9 µM | Potency [5] 16.6 µM | Potency [7] 14.8 µM
inactive: Potency [15] | Potency [6] | Potency [8]

NCCCC(O)(P(=O)(O)O)P(=O)(O)O
inactive: Potency [1] | Potency [2] | Potency [3] | Potency [9] | Potency [4] | Potency [6] | Potency [7] | Potency [8] | Potency [14]

COC(=O)Nc1nc2ccc(C(=O)c3ccccc3)cc2[nH]1
inactive: Potency [1]
active: Potency [2] 0.296 µM | Potency [3] 1.66 µM | Potency [5] 0.743 µM

CCC(=O)O[C@]1(C(=O)CCl)[C@@H](C)C[C@H]2[C@@H]3CCC4=CC(=O)C=C[C@]4(C)[C@@]3(F)[C@@H](O)C[C@@]21C
inactive: Potency [1] | Potency [9]

O=S(=O)(c1cccc2cnccc12)N1CCCNCC1
inactive: Potency [1] | Potency [6] | Potency [8]

CCOC(=O)c1ccc(OC(=O)CCCCCN=C(N)N)cc1
inactive: Potency [1] | Potency [3] | Potency [4] | Potency [5] | Potency [6] | Potency [7] | Potency [8] | Potency [14]

CN(C)CCc1c[nH]c2ccc(CS(=O)(=O)N3CCCC3)cc12
inactive: Potency [1] | Potency [2] | Potency [3] | Potency [9] | Potency [4] | Potency [5] | Potency [7]

Cn1c(=O)c2c(ncn2CC(O)CO)n(C)c1=O (configuration not stated)
inactive: Potency [1] | Potency [2] | Potency [3] | Potency [9] | Potency [4] | Potency [5] | Potency [7] | Potency [8]

CNCC[C@H](Oc1cccc2ccccc12)c1cccs1
active: Potency [2] 3.72 µM | Potency [3] 2.35 µM | Potency [4] 26.4 µM | Potency [5] 18.7 µM | Potency [6] 23.5 µM | Potency [7] 23.5 µM | Potency [8] 26.4 µM

CC(N)C12CC3CC(CC(C3)C1)C2 (configuration not stated)
6.4 µM (active) and inactive: Potency [1]
inactive: Potency [2] | Potency [3] | Potency [9] | Potency [6] | Potency [7] | Potency [8]

CCN(C)C(=O)Oc1cccc([C@H](C)N(C)C)c1
inactive: Potency [1] | Potency [3] | Potency [9] | Potency [5]
active: Potency [7] 0.0332 µM

C[C@]12C=CC(=O)C=C1CC[C@@H]1[C@@H]2C(=O)C[C@@]2(C)[C@H]1CC[C@]2(O)C(=O)CO
inactive: Potency [1] | Potency [2] | Potency [9] | Potency [4] | Potency [5] | Potency [7] | Potency [8]

CCN[C@H]1C[C@H](C)S(=O)(=O)c2sc(S(N)(=O)=O)cc21
inactive: Potency [1] | Potency [2] | Potency [3] | Potency [4] | Potency [5] | Potency [6] | Potency [7] | Potency [8]

COc1cc2c(Nc3ccc(Br)cc3F)ncnc2cc1OCC1CCN(C)CC1
inactive: Potency [1] | outcome [10] | Potency [11] | outcome [12] | Potency [7] | Potency [8] | Potency [14]

Nc1ccc(S(=O)(=O)Nc2ccccn2)cc1
inactive: Potency [1] | Potency [9] | Potency [4] | Potency [5] | Potency [6] | Potency [7] | Potency [8] | Potency [14]

NC(=O)N1c2ccccc2CC(=O)c2ccccc21
inactive: Potency [15] | Potency [2] | Potency [3] | Potency [4] | Potency [5] | Potency [6] | Potency [7] | Potency [8]

CCC(C)(C)c1ccc(CC(C)CN2C[C@@H](C)O[C@@H](C)C2)cc1 (some centres not stated)
inactive: Potency [1] | Potency [6] | Potency [7] | Potency [8] | Potency [14]
